12-LOX inh – Primary qHTS assay for inhibitors of human arachidonate 12S-lipoxygenase (ALOX12): Round 2; purified 12hLO, xylenol orange hydroperoxide absorbance; hit rate 1.1% among 580,000; Potency, µM (doses to about 108 µM), for the others: at the top dose activity change, negative = inhibition, hits mostly inhibitors; Polyunsaturated fatty acid lipoxygenase ALOX12 (Homo sapiens), P18054
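Purified human 12hLO (150 nM final) in 25 mM Hepes, 0.01% Triton X-100, pH 7.0 was preincubated 15 min at room temperature with compound. Then 40 uM arachidonic acid was added, 30 min. Hydroperoxide was read by Fe-XO absorbance ratio 573/405 nm.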
VDR inh – Inhibitors of the vitamin D receptor (VDR): qHTS; hit rate 0.93% among 400,000; Potency, µM, without a hit: max response, negative = inhibition, actives largely listed as inhibitors; Vitamin D3 receptor (Homo sapiens), P11473; AID 504847, 2011; VDR-SRC2-3 peptide fluorescence polarization, 2 h
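Compounds are added to VDR with labelled SRC2-3 coactivator peptide and held 2 h at room temperature. Inhibition of the VDR–peptide interaction is then read as a change in fluorescence polarization.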
KAT2A inh – qHTS Assay for Inhibitors of GCN5L2. GCN5L2 HAT assay, ThioGlo1 CoA-SH fluorescence. Histone acetyltransferase KAT2A (Homo sapiens), Q92830. hit rate 0.21% among 390,000. Potency, µM (titrated, usually from 58.9 µM), without a hit: at the highest dose activity change, negative = inhibition, actives largely listed as inhibitors
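Preincubate 20nM GCN5L2 with compound 15 min, RT → add 50uM ThioGlo1 + 75uM H3(1-25) + 70uM acetyl-CoA → read fluorescence 0 and 20 min. Primary qHTS; fluorescent artifacts likely.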
PLK1 PBD block – qHTS for Inhibitors of PLK1-PDB (polo-like kinase 1 - polo-box domain): Primary Screen | Serine/threonine-protein kinase PLK1 (Homo sapiens), P53350 | Plk1 PBD binding of FITC phosphopeptide, fluorescence polarization | Potency, µM, without a hit: max response, negative = inhibition, hits mostly inhibitors | hit rate 2.8% among 360,000 | AID 720504, 2013; also: series mostly up to about 57 µM; nearly all actives have a fitted effect of over 65% in size
Target sequence (P53350 whole entry, looked up, the tested form may be a part): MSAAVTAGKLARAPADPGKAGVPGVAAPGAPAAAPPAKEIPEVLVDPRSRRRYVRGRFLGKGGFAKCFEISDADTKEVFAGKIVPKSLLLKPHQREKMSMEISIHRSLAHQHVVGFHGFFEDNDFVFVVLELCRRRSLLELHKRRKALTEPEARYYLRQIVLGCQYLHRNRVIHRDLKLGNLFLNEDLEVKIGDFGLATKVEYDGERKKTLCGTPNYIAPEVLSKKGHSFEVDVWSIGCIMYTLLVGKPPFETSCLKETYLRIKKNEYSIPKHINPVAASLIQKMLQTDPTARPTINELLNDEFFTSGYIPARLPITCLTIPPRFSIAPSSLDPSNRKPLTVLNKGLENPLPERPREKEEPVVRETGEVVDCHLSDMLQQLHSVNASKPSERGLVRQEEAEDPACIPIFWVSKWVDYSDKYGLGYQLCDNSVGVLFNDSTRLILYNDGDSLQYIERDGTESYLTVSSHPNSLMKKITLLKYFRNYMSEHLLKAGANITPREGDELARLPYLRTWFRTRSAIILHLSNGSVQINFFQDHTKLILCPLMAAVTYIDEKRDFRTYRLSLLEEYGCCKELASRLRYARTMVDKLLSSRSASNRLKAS
An asterisk follows results filed as active; [ ] = remark or other dose. The list is not random: actives were taken first. Their share in the collection is about 3%. Calls follow the shape of the dose curve; as a rule, active = well fitted curve in the direction sought with a large enough effect; inconclusive = small, poorly fitted or top-dose-only effect, or another doubt; inactive = no such curve, though single readings can be large; an effect the other way counts as inactive or inconclusive. % is scaled to controls: 0 for no effect and ±100 for the full control effect; potency is read from the fitted curve at half-maximal effect.

Results for CCSc1oc(-c2ccc(C)cc2)nc1S(=O)(=O)c1ccccc1 ?
12-LOX inh: 32µM*

How did Cc1ccc2c(c1)-c1c(ssc1=S)C(C)(C)N2C(=O)CSc1nncn1C do in these assays?
12-LOX inh: inconclusive; VDR inh: -25%; KAT2A inh: -2%; PLK1 PBD block: -24%

What do the screens show for `CN1C(=O)C(CC(=O)NC2CCCCC2)SC1=Nc1ccccc1` (stereo unspecified)?
12-LOX inh: -9%; VDR inh: -22%; KAT2A inh: -2%; PLK1 PBD block: 30µM*

How did CCn1c(N)c(C(=O)N2CCOCC2)sc1=S do in these assays?
12-LOX inh: inconclusive; VDR inh: -12%; KAT2A inh: -8%; PLK1 PBD block: 15µM*

How did Cc1cc(C)c2nc(NC(=O)CCCn3c(=O)oc4ccccc43)sc2c1 do in these assays?
12-LOX inh: -36%

What do the screens show for `CCOc1cc(/C=N/n2c(COc3ccccc3)n[nH]c2=S)ccc1O`?
12-LOX inh: 0%; VDR inh: -12%; KAT2A inh: 1%; PLK1 PBD block: -8%

How did CCS(=O)(=O)N1CCc2cc(C(=O)CSc3nnc(C4CC4)n3Cc3ccccc3)ccc21 do in these assays?
12-LOX inh: 19%

How did CCCOc1cccc(C(=O)NC(=S)Nc2cccc(NC(=O)c3ccccc3Cl)c2)c1 do in these assays?
12-LOX inh: 13µM*; VDR inh: -1%; KAT2A inh: -10%; PLK1 PBD block: -10%

Results for C=C1C(=O)c2sccc2C(c2ccc(OC)c(OC)c2)C1COC(C)=O (stereo unspecified) ?
12-LOX inh: -17%; VDR inh: inconclusive; PLK1 PBD block: 27µM*

Results for S=C1SCN(Cc2ccco2)CN1Cc1ccco1 ?
12-LOX inh: 97%; VDR inh: -7%; KAT2A inh: -7%; PLK1 PBD block: -6%

Results for COc1ccc(C2CC(=O)Nc3c2c(=O)nc(SC)n3C)cc1 (stereo unspecified) ?
12-LOX inh: -3%

Results for O=C(c1ccco1)n1nc(-c2ccccc2)nc1NCc1ccco1 ?
12-LOX inh: 84%; VDR inh: inconclusive; KAT2A inh: -14%; PLK1 PBD block: 30µM*

Results for COc1ccc(NC(=S)N(CCCN2CCC(C)CC2)Cc2cccs2)cc1Cl ?
12-LOX inh: 11%; VDR inh: -25%; KAT2A inh: 1%; PLK1 PBD block: 17µM*

How did Cc1oc(-c2ccccc2)nc1C(=O)Nc1ccccc1F do in these assays?
12-LOX inh: 0%

What do the screens show for `N#C/C(=C\c1cccc([N+](=O)[O-])c1)C(=O)NCc1ccc(Cl)cc1`?
12-LOX inh: inconclusive; VDR inh: 40µM*; KAT2A inh: -8%; PLK1 PBD block: inconclusive

What do the screens show for `C=CCNC(=S)N/N=C/c1ccc(N(CC)Cc2ccccc2)cc1`?
12-LOX inh: 50µM*; VDR inh: -8%; KAT2A inh: -16%; PLK1 PBD block: -10%

How did CCCCCOC(=O)CCC do in these assays?
12-LOX inh: -1%[176 µM]

How did O=C(NCc1ccccn1)/C(=N/O)c1ccccc1 do in these assays?
12-LOX inh: 1%; VDR inh: -17%; KAT2A inh: -1%; PLK1 PBD block: 3.4µM*

Results for Cc1nn(-c2ccc3nncn3n2)c2c1C(c1ccc(O)c(Cl)c1)CC(=O)N2 (stereo unspecified) ?
12-LOX inh: 3%

How did CCc1nc2c(c(-c3ccc(O)cc3)n1)CCN(Cc1ccccc1C(F)(F)F)CC2 do in these assays?
12-LOX inh: -2%

Screening results: PubChem, National Center for Advancing Translational Sciences (NCATS)
